# Measured values taken from PubChem BioAssay (NCI).
# The panel holds about 83,000 compounds, 20% with a hit somewhere; the sample as a whole holds those more often.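 Single-dose data. Exposure time 48 hours. Values below 10 considered active.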 Values without a mark were called inactive. Calls of active or inactive are those of the source.
# Assays:
# Assay in all cases: NCI-60 one-dose screen, 48 h (100 = growth as untreated, 0 = no growth, -100 = all killed)
# Conditions in all cases: 10 µM unless noted
# [1] = test system: OVCAR-8 ovarian
# [2] = test system: OVCAR-5 ovarian
# [3] = test system: OVCAR-4 ovarian
# [4] = test system: SK-OV-3 ovarian
# [5] = test system: IGROV1 ovarian
# [6] = test system: HS 578T breast
# [7] = test system: NCI/ADR-RES ovarian
# [8] = test system: T-47D breast
# [9] = test system: BT-549 breast
# [10] = test system: MDA-MB-435 melanoma
# [11] = test system: SW-620 colon
# [12] = test system: MCF7 breast
# [13] = test system: HCT-116 colon
# [14] = test system: HCC-2998 colon
# [15] = test system: KM12 colon
# [16] = test system: RPMI-8226 leukemia
# [17] = test system: OVCAR-3 ovarian
SMILES,growth [1] [%],growth [2] [%],growth [3],growth [4],growth [5],growth [6],growth [7],growth [8],growth [9],growth [10],growth [11],growth [12],growth [13],growth [14],growth [15] [%],growth [16],growth [17] [%]
N#Cc1nc(-c2ccc(Cl)cc2)oc1N1CCC(S(=O)(=O)N2CCOCC2)CC1,101,102,100%,119%,90.5%,105%,100%,103%,103%,99%,95.9%,94.3%,101%,102%,105,–,–
CCN(CC)c1ccc(/C=N/NC(=O)c2ccc(S(N)(=O)=O)cc2)cc1,14.6,46.7,30.4%,35.5%,–,64.1%,–,26%,26.3%,33%,–,7.83% (active),21.5%,43%,21,34.3%,–
O=C(CCCCCCNC(=O)c1csc(Br)n1)NO,23.5,20.2,69.6%,56.3%,36.4%,58.3%,9.08% (active),6.1% (active),88.4%,12%,7.18% (active),26.7%,3.29% (active),63%,56.8,2.81% (active),–
FC(F)(F)c1cc(Br)cc(-c2cc(-c3ccc4c(c3)OCCO4)[nH]n2)c1,19.7,48.8,75.6%,52.5%,20.8%,41.4%,9.71% (active),66.4%,-3.55% (active),-12.3% (active),25.3%,11.4%,5.67% (active),29.1%,12.3,22.5%,–
CCc1cc2c(cc1Cl)nc1c(=O)[nH]c(=O)nc-1n2CCOCC(C)(C)C,72.2,119,52.5%,110%,60.3%,101%,–,80.7%,95%,33.5%,–,58.2%,73.3%,84.1%,76.5,68.5%,–
Cc1[nH]c(C(=O)Nc2ccc(S(=O)(=O)N3CCCCC3)cc2OCCOCCOCCOCCOCCOCCOCCOCCOCCOc2cc(S(=O)(=O)N3CCCCC3)ccc2NC(=O)c2[nH]c(C)c3c2CCCCC3=O)c2c1C(=O)CCCC2,13.6,48.6,12.5%,-42.5% (active),6.25% (active),-17% (active),85.3%,7.19% (active),2.28% (active),18%,37.6%,11%,-32.3% (active),-38.4% (active),29.1,10.6%,–
N#C/C(=N\Nc1ccc(F)cc1)C(=O)Nc1cc(-c2ccccc2)nn1-c1ccccc1,11,19.8,1.96% (active),-14.8% (active),24.7%,25.9%,–,-5.1% (active),7.63% (active),6.98% (active),17.5%,0.117% (active),7.78% (active),19.5%,–,11.9%,11.2
C[C@H]1OCC2(CCN(c3cnc(C(=O)Nc4cc(F)cc5cccnc45)cn3)CC2)[C@H]1N,77.6,74.3,10.5%,98.8%,20.1%,60.8%,72.2%,35.3%,–,79.7%,4.8% (active),1.15% (active),13.9%,78.3%,82.5,42.1%,19.5
NS(=O)(=O)c1nnc(/N=C/c2c(O)[nH]c3ccccc23)s1,99.9,121,98.5%,99.5%,76.5%,102%,107%,85.2%,98.8%,103%,106%,87.6%,94.5%,107%,95.4,109%,107
O=C(Nc1ccc(N=Cc2c(O)[nH]c3ccccc23)cc1)Nc1ccc(S(=O)(=O)Nc2ncccn2)cc1,102,130,101%,114%,112%,103%,106%,92.2%,103%,101%,103%,85%,92.7%,109%,50.9,–,117
